# High-throughput results as filed in PubChem.
# HepG2 tox: counter-screen for TGF-b inhibitors: cytotoxicity in HepG2 cells; HepG2 CAGA-GFP viability, ATP luminescence, 18 h; Potency, µM (titrated, usually from 46.1 µM), for inactives: at the top dose activity change, negative = cytotoxicity, actives largely listed as cytotoxic; hit rate 0.76% among 410,000; AID 588856; note: potency is the fitted concentration of half-maximal effect
#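 CellTiter-Glo luminescence gave cytotoxicity after 18 hours at 37 degrees C. The cells were HepG2 CAGA-GFP in 1% FBS DMEM, stimulated with 500 pg/mL TGF-beta after compound addition. %Activity was normalised to no-cell wells (complete cell-killing) and DMSO (no toxicity), and curves were fitted and classified.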
# TDP1 block: inhibitors of human tyrosyl-DNA phosphodiesterase TDP1. recombinant TDP1, AlphaScreen DNA substrate cleavage. Potency, µM (series often up to 130 µM), for inactives: at the top dose activity change, negative = inhibition, actives largely listed as inhibitors. hit rate 0.28% among 350,000; note: potency is the fitted concentration of half-maximal effect; % is set by controls: 0 for no effect and ±100 for the full control effect; nearly all actives have a fitted effect of over 40% in size
# Target sequence (Q9NUW8 whole entry, looked up): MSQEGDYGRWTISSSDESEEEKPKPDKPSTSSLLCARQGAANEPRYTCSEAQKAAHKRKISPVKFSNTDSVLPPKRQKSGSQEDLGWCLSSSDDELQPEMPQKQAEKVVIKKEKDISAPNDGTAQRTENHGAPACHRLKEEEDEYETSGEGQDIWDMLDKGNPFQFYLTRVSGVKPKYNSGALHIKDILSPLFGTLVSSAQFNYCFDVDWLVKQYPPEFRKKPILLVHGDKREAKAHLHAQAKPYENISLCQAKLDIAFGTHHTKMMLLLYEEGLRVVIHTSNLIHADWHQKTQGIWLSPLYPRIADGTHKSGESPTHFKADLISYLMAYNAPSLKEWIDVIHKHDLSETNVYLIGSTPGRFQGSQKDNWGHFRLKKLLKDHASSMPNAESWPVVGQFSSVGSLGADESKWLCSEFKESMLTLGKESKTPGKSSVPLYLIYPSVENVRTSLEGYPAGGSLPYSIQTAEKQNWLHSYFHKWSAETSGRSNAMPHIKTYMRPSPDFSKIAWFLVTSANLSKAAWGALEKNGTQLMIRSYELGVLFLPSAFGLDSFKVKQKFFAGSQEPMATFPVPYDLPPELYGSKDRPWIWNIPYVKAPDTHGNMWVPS
#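 Compounds were preincubated with Tdp1 (1 nM final) for 15 min at room temperature before substrate (15 nM final) started a 5 min reaction; beads (10 ug/ml final) were then added for 10 min before AlphaScreen detection.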
# TGFb SMAD3 inh: TGF-b pathway inhibition; HepG2 CAGA-GFP TGF-b/SMAD3 reporter, GFP fluorescence, 18 h; TGF-beta stimulated, 500 pg/mL final; Potency, µM (series often up to 46.1 µM), inactives show at the highest dose activity, negative = inhibition, usual class: inhibitors; hit rate 1.2% among 410,000; AID 588855; note: potency is the fitted concentration of half-maximal effect; % is set by controls: 0 for no effect and ±100 for the full control effect; nearly all actives have a fitted effect of over 65% in size
#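 Smad-responsive CAGA-GFP expression was quantified in HEPG2 cells exposed to compounds and 500 pg/mL final TGF-beta for 18 h at 37 degrees C; unstimulated wells defined full inhibition.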
# TDP1 cell CPT: growth inhibition of DT40 Tdp1-/-;hTDP1 cells with camptothecin (screen for TDP1 inhibitors) | hit rate 12% among 420,000 | AID 686979 | Potency, µM (top dose mostly 46.2 µM), inactives show top-dose activity change, negative = growth inhibition, hits mostly inhibitors | chicken DT40 Tdp1-/-;hTDP1 cells + 20 nM CPT, ATP luminescence, 48 h; note: potency is the fitted concentration of half-maximal effect; % is set by controls: 0 for no effect and ±100 for the full control effect; nearly all actives have a fitted effect of over 55% in size
#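 Chicken DT40 Tdp1-/- cells complemented with human TDP1, 400 cells/well, exposed to compounds plus 20 nM camptothecin for at least 48 h at 37 C; viability read as ATP content by CellTiter-Glo luminescence.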
# DT40 TDP1 no CPT: qHTS for Inhibitors of human tyrosyl-DNA phosphodiesterase 1 (TDP1): qHTS in cells in absence of CPT | DT40 Tdp1-/- hTDP1 cells, no CPT, ATP luminescence, 48 h | Potency, µM (series often up to 46.2 µM), inactives show top-dose activity change, negative = growth inhibition, hits mostly inhibitors | AID 686978, 2013 | hit rate 15% among 420,000; note: potency is the fitted concentration of half-maximal effect; % is set by controls: 0 for no effect and ±100 for the full control effect; nearly all actives have a fitted effect of over 55% in size
#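 Cells were dispensed at 400 per well, compounds added by pin tool, plates incubated ≥48 hr at 37 °C, then CellTiter-Glo added for 30 min at room temperature before luminescence reading. Line: DT40 Tdp1-/- complemented with hTDP1; camptothecin omitted.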
# IL1B secr inh: blocks inflammasome-driven IL-1 beta release; THP-1 LPS/ATP IL-1B secretion, AlphaLISA, 16 h; active compounds read low; activity change, % at 57.5 µM; hit rate 4.7% among 360,000; in the data active = activity change below about -50%; inconclusive = mostly about -30% to -49%; note: % is set by controls: 0 for no effect and ±100 for the full control effect
#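 Secreted IL-1B measured by AlphaLISA bead assay after 16 h compound exposure of THP-1 cells; compounds (final up to 57.5 uM) added 1 h before LPS (250 ng/mL) and ATP (1.25 mM) stimulation; lower signal means less secretion.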
# The depositor's hits bear a star; i = inactive; ? = inconclusive; nt = no result given; [ ] = remark or other dose. Sampled rows, rich in hits. Any-hit rate of the full collection: about 18%. Unless noted, calls come from the whole dose curve; as a rule, active = well fitted curve in the direction sought with a large enough effect; inconclusive = small, poorly fitted or top-dose-only effect, or another doubt; inactive = no such curve, though single readings can be large; an effect the other way counts as inactive or inconclusive.
SMILES,HepG2 tox,TDP1 block,TGFb SMAD3 inh,TDP1 cell CPT,DT40 TDP1 no CPT,IL1B secr inh
O=C(NC(=S)N1CCN(c2ccc(Cl)cc2[N+](=O)[O-])CC1)c1cccs1,-25%,-4%,?,9.2µM*,21µM*,26
CN(Cc1ccccc1)C(=O)COc1ccc(N(C)S(=O)(=O)c2ccc(F)cc2)cc1,6%,6%,-10%,16µM*,15µM*,0
CC1(C(=O)NS(=O)(=O)c2cccc(F)c2)CCN1C(=O)Cc1cccs1 (centres undefined),-1%,nt,11%,3%,-5%,-8
CC(=O)c1cccc(NC(=S)N2CCN(c3ccccn3)CC2)c1,1%,2%[56.1 µM],-5%,-19%,-12%,-6
O=C(Nc1ccc(N2CCN(C(=O)c3ccco3)CC2)cc1)c1ccccc1Br,-2%,3%,0%,?,?,-62*
O=C(NCCCN1CCN(c2cccc(Cl)c2)CC1)c1cccc(N2CCCC2=O)c1,-9%,4%[56.1 µM],13%,?,?,-10
COC(=O)C1=C(C)N(Cc2ccccc2)C(=S)N[C@H]1c1ccc(Br)cc1,-1%,4%,13µM*,?,-18%,-15
C=CCOC(=O)C1=C(C)NC(SCC)=C(C#N)C1c1ccc(Cl)cc1 (centres undefined),-86%,-2%,13µM*,0.73µM*,0.52µM*,-26
CCOC(=O)c1c(-c2ccc(OC)cc2)csc1NC(=O)CSc1ccccc1,-48%,-6%,0%,?,?,-12
COCCCn1cc(CN2CC(N3CCSCC3)CS2(=O)=O)nn1 (centres undefined),nt,nt,nt,-1%,0%,0
CC1(C)CC(=O)c2c(O)cc(OCC(=O)Nc3ccc(S(N)(=O)=O)cc3)cc2O1,-2%,nt,-8%,-29%,?,-4
COc1ccccc1C(=O)N1CCN(Cc2ccc3c(c2)OCO3)CC1,-17%,8%,8%,-7%,-14%,-57*
CCOc1ccccc1C1c2[nH]c3ccccc3c2C[C@H]2C(=O)N(C3CC3)CC(=O)N12 (some centres undefined),-3%,nt,7%,3%,11%,-4
Cc1ccc(Sc2c(C(=O)NCc3ccccc3C)[nH]c3ccccc23)cc1,9%,-6%,19%,?,-55%,nt
Cc1ccc(S(=O)(=O)N(Cc2ccccc2)c2ccccc2C(=O)NCc2ccco2)cc1,1%,4%,-24%,?,?,-94*
CC(C)c1nnc(NC(=O)CCC(=O)N2CCN(Cc3ccc(F)cc3)CC2)s1,-11%,2%,-13%,?,-15%,11
Cc1nc2ccc([N+](=O)[O-])cc2c(=O)n1Cc1ccc(Cl)cc1,3%,nt,6%,?,?,18
O=C(CSc1nc2c([nH]c3ccccc32)c(=O)n1-c1ccccc1)Nc1ccc(Cl)c(Cl)c1,-18%,1%,?,8.2µM*,10µM*,nt
CC(=O)c1cn(-c2ccc(Cl)cc2)c(=O)[nH]c1=O,0%,nt,1%,25%,5%,19
CC(Sc1nnc(-c2ccc(Cl)cc2Cl)n1Cc1ccccc1)C(=O)Nc1nccs1 (centres undefined),-9%,6%,?,?,?,-24
COc1cccc2c(N/N=C/c3ccc(O)c(O)c3)cc(C)nc12,-27%,4%,-21%,18%,-18%,23
COc1ccc(N(Cc2ccccc2)C(=O)c2ccccc2[N+](=O)[O-])cc1,-15%,2%,3%,?,9.2µM*,-17
Cc1ccc(CNC(=O)C(=O)NCC2OCCN2S(=O)(=O)c2ccc(Cl)cc2)cc1 (centres undefined),-28%,nt,-19%,?,?,1
CC(CN1CCOCC1)OC(=O)c1ccccc1Br (centres undefined),-12%,0%,1%,-1%,-29%,8
COc1ccc(NC(=O)CSc2ccc(-c3ccco3)nn2)cc1OC,6%,4%,0%,16µM*,10µM*,i
SMILES,HepG2 tox,TDP1 block,TGFb SMAD3 inh,TDP1 cell CPT,DT40 TDP1 no CPT,IL1B secr inh
CC(C)c1ccc(NC(=S)NN(c2ccccc2)c2ccccc2)cc1,-11%,1%,?,13µM*,26µM*,-22
CCCCC(C(=O)NC1CCCC1)N(Cc1ccccc1)C(=O)c1snc(C(N)=O)c1N (centres undefined),-6%,nt,-9%,?,21µM*,-28
COc1ccc(N(CC(O)CN2CCOCC2)S(=O)(=O)c2ccccc2)cc1 (centres undefined),-10%,nt,-9%,-25%,-7%,13
Cc1ccccc1-n1ncc2c1CC(C)(C)CC2NC(=O)c1snnc1C (centres undefined),-3%,8%,-17%,?,26µM*,5
COc1ccc(-c2cc(NC(C)=O)c3ncc(-c4ccc(OC)c(OC)c4)n3c2)cc1OC,0%,nt,0%,18µM*,15µM*,-19
COCCCN1C(=O)c2[nH]nc(-c3ccccc3O)c2C1c1ccc(OCc2ccccc2)cc1 (centres undefined),-112%,10%,20µM*,?,?,nt
COc1ccc(NC(=O)Cc2csc(NC(=O)Nc3ccccc3OC)n2)cc1,-19%,nt,3%,26µM*,23µM*,-25
COc1cc(OC)c(C(=O)Nc2ccc(C(=O)c3ccccc3)cc2)cc1OC,1%,7%,12%,?,?,?
CCOC(=O)c1c(C)nc2c(c1-c1ccc(OC)c(OC)c1)C(=O)c1ccccc1-2,-8%,-2%,?,23µM*,?,1
C=C[C@](C)(O)CCC1C(=C)CC(O)C2C(C)(C)CCCC12C (some centres undefined),nt,13%[56.1 µM],nt,?,9.2µM*,nt
CCCc1cc(=O)oc2cc(C)c(CN3CCCC3)c(O)c12,1%,nt,2%,?,16µM*,39
CCOc1ccc(CCN2C(=S)N([C@@H](Cc3ccc(O)cc3)CN3CCC[C@@H]3CN3C(=S)NC[C@@H]3Cc3ccccc3)C[C@@H]2CC(C)C)cc1,-22%,nt,-9%,10µM*,9.2µM*,-17
